# Measured values from PubChem BioAssay (NCATS).
# “And” between values parts separate entries of the source, which are not always exact repeats. Equal values may be shown once. Unmarked numbers belong to inactive results. Results filed as inconclusive are left out. A call without a number means that no potency is given here. The source made the active and inactive calls. Unless noted, the call rests on the fitted dose curve; in most records, active means well fitted curve in the direction sought with a large enough effect; inconclusive means small, poorly fitted or top-dose-only effect, or another doubt; inactive means no such curve, though single readings can be large; an effect the other way counts as inactive or inconclusive.
# Columns and labels:
# [1] = Cell Viability - NIH 3T3 (AID 541); conditions: NIH 3T3 cell viability, qHTS; activity change, negative = cytotoxicity: at 92.2 µM (top of the series); further: nearly all actives have a fitted effect of over 25% in size
# Method in brief: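 Luminescent ATP signal (CellTiter-Glo) served as the viability read-out after NIH 3T3 cells were exposed to compounds over a concentration range for 40 hr at 37 °C. Hill-equation modelling of concentration-response data gave AC50.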
# [2] = Cell Viability - Mesenchymal (AID 546);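 further: cells exposed to compound for 40 hours before reading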
# Method in brief: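 Normal human renal glomerulus-derived kidney mesenchymal cells, 1000 per well in complete medium, were treated with compounds for 40 hr at 37 °C. Viability was read as intracellular ATP by CellTiter-Glo luminescence; AC50 values came from Hill-equation fits of qHTS concentration-response data.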
# [3] = Cellular Toxicity (caspase-3) MRC-5 (AID 659)
# Method in brief: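 Luminescence from caspase-cleaved aminoluciferin substrate (Caspase-Glo 3/7, 1 hr RT) reports caspase 3/7 activity in MRC-5 lung fibroblasts after 16 hr compound exposure. Normalized to DMSO basal and 10 uM staurosporine as 100%; AC50 from Hill fits.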
# [4] = Cellular Toxicity (caspase-3) NIH 3T3 (AID 666);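 further: caspase signal read after 16 h compound exposure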
# Method in brief: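 Luminescence from aminoluciferin released by caspase-3/7 cleavage of a peptide substrate served as read-out. Mouse fibroblast NIH 3T3 cells were exposed to compounds over a concentration range for 16 hours, and AC50 values came from standard Hill modelling.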
# [5] = MultiTox-Fluor Cytotoxicity Assay - LYMP1-001 - Dead Cells (AID 946)
# Method in brief: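 Seed 2500 LYMP1-001 cells/well, incubate 5 hr at 37 C; add compound, 16 hr at 37 C; add MultiTox-Fluor reagent, 60 min RT; read dead-cell fluorescence Ex/Em=485/520. Normalize to DMSO and 15 uM tetraoctylammonium bromide.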
# [6] = MultiTox-Fluor Cytotoxicity Assay - LYMP1-002 - Live Cells (AID 955)
# Method in brief: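 Read-out is live-cell protease activity (cell-permeant GF-AFC substrate, fluorescence Ex/Em=405/510), where a decrease indicates acute toxicity. Human lymphoblastoid cells were treated 16 hours at 37 C in a concentration series, and AC50 values came from standard Hill modelling.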
# [7] = Cell Viability - LYMP1-003 - Assay at 24 hr (AID 963)
# Method in brief: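 Cells seeded at 2500/well, 5 hr at 37 C; compounds added; 24 hr at 37 C; CellTiter-Glo added, 30 min room temperature; luminescence read. Decrease in ATP taken as cytotoxicity, AC50 from Hill modelling.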
# [8] = Cell Viability - LYMP2-015 (AID 971); further: nearly all actives have a fitted effect of over 55% in size
# Method in brief: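 Luminescent ATP read-out (CellTiter-Glo) served as the viability measure after lymphoblastoid cells were exposed to compounds for 24 hours at 37 C. Concentration-response data were fitted with the Hill equation to give AC50.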
# [9] = Cell Viability - LYMP2-016 (AID 984); further: nearly all actives have a fitted effect of over 55% in size
# Method in brief: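 Cells were seeded at 2500 per well and rested 5 hr before a 24 hr compound exposure at 37 C. Viability was then gauged as cellular ATP by luciferase luminescence, with AC50 values fitted to the Hill equation.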
# [10] = Cell Viability - LYMP2-024 (AID 988); further: nearly all actives have a fitted effect of over 60% in size
# Method in brief: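 Steps: seed 2500 cells/well, 5 hr 37 C; add compound, 24 hr 37 C; add CellTiter-Glo, 30 min room temperature; read luminescence. AC50 derived by Hill modelling of concentration-dependent ATP loss.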
# [11] = biological target: Vitamin D3 receptor (Homo sapiens) (UniProt P11473); assay: qHTS assay for small molecule agonists of vitamin D receptor signaling (AID 588543; calls by dose curve)
# Method in brief: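 Reporter cells (HEK293T, VDR-UAS-bla) were seeded in medium with 2% charcoal-stripped serum and incubated 5 h, then compounds in concentration series were added for 16 h at 37 °C. Stimulation was scaled between DMSO basal and 50 nM 1α,25-dihydroxyvitamin D3.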
# [12] = qHTS assay for small molecule disruptors of the mitochondrial membrane potential - 5 hr assay (AID 651755; calls by dose curve; further: nearly all actives have a fitted effect of over 40% in size; further: potency means the concentration at half of the fitted maximal effect)
# Method in brief: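 HepG2 cells, attached overnight at 37C, were exposed to compound or DMSO for 5 hr at 37C, 5% CO2. Mito-MPS dye was then added for 30 min, and fluorescence read at 490/535 nm (monomers) and 540/590 nm (aggregates).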
# [13] = biological target: Peroxisome proliferator-activated receptor alpha (Homo sapiens) (UniProt Q07869); assay: qHTS assay for small molecule agonists of the peroxisome proliferator-activated receptor alpha (PPARalpha) signaling pathway (AID 651778); conditions: PathHunter PPARalpha complementation, chemiluminescence, 6 h; hits give high values
# Method in brief: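 Cells plated at 2,000/well and held overnight at 37 C, 5% CO2, then compound added by pin tool for 6 hr; after PathHunter detection reagent and 60 min at room temperature, chemiluminescence from enzyme complementation was read.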
# [14] = qHTS assay for small molecule antagonists of the retinoid-related orphan receptor gamma (ROR-gamma) signaling pathway - cell viability counter screen (AID 720652; active means well fitted curve in the direction sought with a large enough effect in the repeat runs; an effect the other way counts as inactive or inconclusive;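 further: compound exposure lasted 16 hr before ATP read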)
# Method in brief: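 Luminescence from CellTiter-Glo after 30 min at room temperature reported cellular ATP as the cytotoxicity measure. Cells were the CHO reporter line with doxycycline-induced ROR-gamma expression, exposed to compound for 16 hr at 37 C.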
# [15] = qHTS assay for cell viability of the p53RE-bla HCT-116 cell line (AID 743292); further: nearly all actives have a fitted effect of over 55% in size
# Method in brief: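 ATP-based luminescence, 16 h compound exposure at 37 C, p53RE-bla HCT-116 cells at 4,000/well.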
# [16] = biological target: Nuclear receptor subfamily 1 group I member 2 (Rattus norvegicus) (UniProt Q9R1A7); assay: qHTS assay for small molecule activators of the rat pregnane X receptor (rPXR) signaling pathway (AID 651751; call rule not given here); conditions: rPXR reporter cells, luciferase (One-Glo), 24 h
# [17] = Cell Viability - LYMP1-002 - Assay at 24 hr (AID 993)
# Method in brief: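 Cells plated 2500/well, 5 hr 37 C; compounds added, 24 hr 37 C; CellTiter-Glo added, 30 min RT; luminescence read. Tetraoctylammonium bromide positive control. Hill-equation AC50.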
# [18] = biological target: Nuclear receptor ROR-gamma (Homo sapiens) (UniProt P51449); assay: qHTS assay for small molecule antagonists of the retinoid-related orphan receptor gamma (ROR-gamma) signaling pathway (AID 651802);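 further: luciferase reporter luminescence driven by ROR response element; nearly all actives have a fitted effect of over 60% in size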
# Method in brief: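 CHO, TET-inducible ROR + RORE-LUC reporter, 1536-well qHTS. Compound pinned, doxycycline added, 16hr 37C/5% CO2. ONE-Glo, 30 min RT, luminescence; signal drop scored as antagonism.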
# [19] = qHTS assay for small molecule agonists of the antioxidant response element (ARE) signaling pathway measured by Nrf2-dependant transcriptional activity - cell viability counter screen (AID 720653; active means well fitted curve in the direction sought with a large enough effect in the repeat runs; an effect the other way counts as inactive or inconclusive); conditions: ARE-bla HepG2 viability, CellTiter-Glo ATP luminescence, 16 h; hits give low values
# Method in brief: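 ARE-bla HepG2 cells (2,000/well) rested 5 hrs at 37C/5% CO2, then exposed to compounds in DMSO for 16 hrs. Viability was read in the same wells as intracellular ATP by luminescence, 30 min at room temperature after reagent addition.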
# [20] = Cell Viability - Jurkat (AID 426;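 active means dose-dependent loss of cell ATP signal giving a full or clear fitted curve, ranked by lower potency value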; further: potency means the concentration at half of the fitted maximal effect); conditions: qHTS
# Method in brief: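 qHTS, 1536-well; Jurkat E6-1, 5000 cells/well, complete medium; cpd 40 hr, 37 °C; CellTiter-Glo 20 min RT; luminescence. AC50 by Hill fit.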
# Chain of Vitamin D3 receptor (Homo sapiens) (P11473 whole entry, looked up): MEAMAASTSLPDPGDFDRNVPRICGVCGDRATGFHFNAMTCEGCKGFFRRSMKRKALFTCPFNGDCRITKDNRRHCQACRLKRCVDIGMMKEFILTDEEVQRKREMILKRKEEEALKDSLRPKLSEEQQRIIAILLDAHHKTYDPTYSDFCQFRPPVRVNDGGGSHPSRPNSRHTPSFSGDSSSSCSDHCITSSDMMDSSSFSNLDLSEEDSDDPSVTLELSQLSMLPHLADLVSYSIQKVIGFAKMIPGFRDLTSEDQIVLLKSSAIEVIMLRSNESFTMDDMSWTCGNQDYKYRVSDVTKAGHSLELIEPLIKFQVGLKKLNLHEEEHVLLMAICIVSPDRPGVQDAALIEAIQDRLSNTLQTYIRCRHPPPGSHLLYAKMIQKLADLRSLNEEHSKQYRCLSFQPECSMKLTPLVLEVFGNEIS
# Chain of Peroxisome proliferator-activated receptor alpha (Homo sapiens) (Q07869 whole entry, looked up): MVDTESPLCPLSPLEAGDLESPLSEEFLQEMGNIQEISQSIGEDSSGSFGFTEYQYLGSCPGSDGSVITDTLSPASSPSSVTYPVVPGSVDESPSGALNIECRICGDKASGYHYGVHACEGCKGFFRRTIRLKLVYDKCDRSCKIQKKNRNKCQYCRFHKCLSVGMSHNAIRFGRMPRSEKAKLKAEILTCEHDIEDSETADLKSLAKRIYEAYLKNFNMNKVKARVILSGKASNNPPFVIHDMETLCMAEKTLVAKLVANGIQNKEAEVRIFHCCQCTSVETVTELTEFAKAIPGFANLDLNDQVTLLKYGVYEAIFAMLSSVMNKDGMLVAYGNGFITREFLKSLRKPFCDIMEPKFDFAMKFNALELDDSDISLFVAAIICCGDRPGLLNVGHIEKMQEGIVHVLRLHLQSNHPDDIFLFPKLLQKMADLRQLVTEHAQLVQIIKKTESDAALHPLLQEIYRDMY
# Chain of Nuclear receptor ROR-gamma (Homo sapiens) (P51449 whole entry, looked up): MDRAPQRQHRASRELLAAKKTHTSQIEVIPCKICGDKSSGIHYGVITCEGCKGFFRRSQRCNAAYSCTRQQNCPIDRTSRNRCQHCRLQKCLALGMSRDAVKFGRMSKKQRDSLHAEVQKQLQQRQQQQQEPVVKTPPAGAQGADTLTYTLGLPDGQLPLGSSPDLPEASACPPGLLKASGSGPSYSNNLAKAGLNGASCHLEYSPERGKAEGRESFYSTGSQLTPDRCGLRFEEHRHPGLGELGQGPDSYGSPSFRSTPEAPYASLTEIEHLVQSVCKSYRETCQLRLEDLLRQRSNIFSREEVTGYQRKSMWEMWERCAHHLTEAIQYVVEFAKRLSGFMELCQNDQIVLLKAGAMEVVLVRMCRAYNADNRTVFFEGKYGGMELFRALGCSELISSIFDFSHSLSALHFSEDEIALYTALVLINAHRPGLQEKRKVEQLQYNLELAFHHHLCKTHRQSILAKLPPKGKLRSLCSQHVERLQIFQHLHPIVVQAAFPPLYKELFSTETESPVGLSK
# Chain of Nuclear receptor subfamily 1 group I member 2 (Rattus norvegicus) (Q9R1A7 whole entry, looked up): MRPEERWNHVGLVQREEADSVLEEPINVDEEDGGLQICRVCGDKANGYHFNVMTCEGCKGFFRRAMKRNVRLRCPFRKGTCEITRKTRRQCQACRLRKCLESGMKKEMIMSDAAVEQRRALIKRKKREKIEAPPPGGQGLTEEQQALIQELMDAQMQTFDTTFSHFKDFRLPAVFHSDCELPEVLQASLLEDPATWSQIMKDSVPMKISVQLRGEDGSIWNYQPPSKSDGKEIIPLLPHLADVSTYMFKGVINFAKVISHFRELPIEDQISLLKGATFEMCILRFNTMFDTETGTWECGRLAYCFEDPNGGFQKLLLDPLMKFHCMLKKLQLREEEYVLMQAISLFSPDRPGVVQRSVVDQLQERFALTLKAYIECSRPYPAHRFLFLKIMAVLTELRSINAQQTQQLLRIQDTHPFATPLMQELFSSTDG
SMILES,Potency [1],Potency [2],outcome [3],Potency [4],outcome [5],outcome [6],outcome [7],Potency [8],Potency [9],Potency [10],outcome [11],Potency [12],max response [13],Potency [14],Potency [15],max response [16],Potency [17],Potency [18],max response [19],Potency [20]
CCCC[N+](=O)[O-],inactive,inactive,inactive,inactive,inactive,inactive,inactive,inactive,inactive,inactive,inactive,inactive,1.08%,inactive,inactive,1.76%,,,,
O=C(O)C(Br)CBr (stereo unspecified),,inactive,inactive,inactive,inactive,,inactive,inactive,,,,inactive,1.03%,inactive,inactive,-3.61%,inactive,inactive,0.981%,
Cc1ccc(OP(=O)(Oc2ccc(C)cc2)Oc2ccc(C)cc2)cc1,inactive,inactive,inactive,inactive,inactive,inactive,inactive,inactive,inactive,inactive,inactive,13.3 µM (active),-4.04% and -0.382%,,inactive,,inactive,,-0.985% and -5.89%,
ClC(Cl)Br,inactive,inactive,inactive,inactive,inactive,inactive,inactive,,inactive,inactive,inactive,inactive,-1.39%,inactive,inactive,-4.5%,inactive,inactive,9.16%,> 92 µM
CCSC(=O)N1CCCCCC1,inactive,,inactive,inactive,inactive,inactive,inactive,inactive,inactive,inactive,inactive,inactive,3.66% and -1.17%,inactive,inactive,-3.47% and 3.01%,inactive,inactive,-5.76% and -1.37%,> 92 µM
Cc1cc(N=Nc2ccccc2C)ccc1N,,,inactive,inactive,,inactive,inactive,inactive,inactive,inactive,inactive,,-6.65% and -1.39%,,inactive,,,inactive,-2.89% and 2.65%,
C=CC(=O)OCCN(C)C,inactive,inactive,inactive,inactive,inactive,inactive,inactive,inactive,inactive,inactive,inactive,inactive,10.1%,inactive,inactive,2.48%,inactive,inactive,5.35%,> 92 µM
